Screening results as filed in PubChem BioAssay.
Giardia FBPA inh – inhibitors of Giardia lamblia fructose-1,6-bisphosphate aldolase; Potency, µM (titrated, usually from 59.6 µM), without a hit: at the top dose activity, negative = inhibition, actives largely listed as inhibitors; A8B2U2; purified Giardia FBPA; 290,000 tested, 0.71% active; note: nearly all actives have a fitted effect of over 55% in size
Target sequence (A8B2U2 whole entry, looked up): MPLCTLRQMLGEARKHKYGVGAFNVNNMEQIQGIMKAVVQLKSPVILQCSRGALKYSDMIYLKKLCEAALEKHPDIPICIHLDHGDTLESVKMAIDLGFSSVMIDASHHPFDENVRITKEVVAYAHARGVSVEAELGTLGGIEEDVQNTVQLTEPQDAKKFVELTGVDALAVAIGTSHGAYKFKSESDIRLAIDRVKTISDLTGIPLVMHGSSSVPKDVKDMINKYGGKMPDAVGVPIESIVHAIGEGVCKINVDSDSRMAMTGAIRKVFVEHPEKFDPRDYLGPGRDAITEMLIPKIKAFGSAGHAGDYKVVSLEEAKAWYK
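Giardia FBPA (40 nM reagent) was preincubated 10 min at RT with compound (up to 57.5 uM final), then substrate plus GAPDH/TPI/NAD/arsenate coupling system with diaphorase/resazurin was added; resorufin fluorescence (525/598 nm) was read after 20 min.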
LmPK inhibitor – LmPK (Leishmania mexicana) enzyme inhibition. Q27686. purified LmPK, Kinase-Glo ATP luminescence, 1 h. Potency, µM (top dose mostly 57.5 µM), for inactives: top-dose activity change, negative = inhibition, usual class: inhibitors. 290,000 tested, 0.37% active. AID 1721
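In 50 mM imidazole pH 7.2 with 7 mM MgCl2, LmPK (0.1 nM) turned over PEP (0.5 mM) and ADP (0.1 mM) for 1 h at room temperature. Luciferase read-out of ATP.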
Sm TGR inh – inhibitors of Schistosoma mansoni thioredoxin glutathione reductase. purified TGR, DTNB reduction, TNB absorbance 405 nm. Q962Y6. 360,000 tested, 3% active. Potency, µM (top dose mostly 114 µM), without a hit: at the highest dose activity change, negative = inhibition, actives largely listed as inhibitors. AID 485364; note: nearly all actives have a fitted effect of over 60% in size
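TGR 20 nM + NADPH 100 uM (dispensed conc.), cpd preinc 15 min RT; start with NADPH (500 uM addition) then DTNB (15 mM addition). Kinetic TNB absorbance, 405 nm filter. Four-parameter Hill fit across titration.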
RE007 growth inh – less growth of the S. pombe RE007 Vpr strain. S. pombe RE007 Vpr strain, BacTiter-Glo ATP luminescence, 24 h. Potency, µM (titrated, usually from 92.2 µM), without a hit: top-dose activity change, negative = less growth, most hits filed as inhibitors. 360,000 tested, 0.21% active; active = well fitted falling curve with a large enough effect; inconclusive = small, poorly fitted or top-dose-only effect; inactive = no such curve, though single readings can be large or run the other way; note: nearly all actives have a fitted effect of over 50% in size
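Fission yeast strain RE007, carrying one chromosomally integrated HIV-1 vpr copy, was seeded at OD 0.01 in PMG+AL medium with 23 nL pinned compound. After 24 h at 30 °C and 99% humidity, viability was read by BacTiter-Glo luminescence.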
TbPYK inhibitor – T. brucei pyruvate kinase inhibition. Q57TT1. TbPYK enzyme, Kinase-Glo Plus ATP luminescence, 45 min. Potency, µM (doses to about 76.8 µM), for the others: top-dose activity, negative = inhibition, hits mostly inhibitors. 410,000 tested, 0.12% active. AID 624173; note: nearly all actives have a fitted effect of over 50% in size
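Enzyme and substrate buffer are dispensed first and compound is pin-transferred. ADP at 130 uM final then starts the reaction, which runs 45 min at room temperature. Detection reagent is added for 10 min before luminescence is imaged.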
* = called active by the depositor; ? = inconclusive; . = no result given; [ ] = dose if it differs, or a comment. Hits are enriched below; roughly 3.3% of the tested compounds scored in any of these assays. Unless noted, calls come from the whole dose curve; as a rule, active = well fitted curve in the direction sought with a large enough effect; inconclusive = small, poorly fitted or top-dose-only effect, or another doubt; inactive = no such curve, though single readings can be large; an effect the other way counts as inactive or inconclusive. % is set by controls: 0 for no effect and ±100 for the full control effect; potency is the fitted concentration of half-maximal effect.

SMILES	Giardia FBPA inh	LmPK inhibitor	Sm TGR inh	RE007 growth inh	TbPYK inhibitor
O=C(COc1ccccc1)NCCn1ccc2ccccc21	-9%	1%	0%	10%	1%
O=S(=O)(c1cc(Cl)ccc1Br)N1CCCCC1	6%	1%	3%	-4%	-2%
O=C(N/N=C/c1ccncc1)c1ccccc1[N+](=O)[O-]	4%	0%	-11%	4%	0%
COc1ccc(-c2ccc(CCC(=O)O)n2NC(=O)c2ccc(O)cc2)cc1	9%	-3%	-29%	4%	2%
Cc1ccc(CNC(=O)c2cc3c(=O)n(Cc4ccco4)ccc3nc2C)cc1	.	.	25µM*	.	-3%
CC(=O)O.CC(=O)O.[Cd]	-11%	.	.	.	.
CC1(C)Cc2c(C#N)c(NCc3ccco3)nc(-c3ccco3)c2CO1	-26%	11%	7.9µM*	-4%	-17%
O=C(N/N=C/c1ccc(N2CCCCC2)o1)c1ccccc1[N+](=O)[O-]	-23%	-9%	4µM*	.	?
CC1=NN(c2ccc(C(=O)O)c(N)c2)C(=O)C1	7.1µM*	3%	-27%	12%	-10%
O=C(CCCCCn1c(SCc2ccncc2)nc2ccccc2c1=O)NCc1ccco1	-3%	7%	45µM*	7%	-8%
Cc1ccc(C)c(N2CCN(C(=O)c3cc4c(=O)n(Cc5ccco5)ccc4nc3C)CC2)c1	.	.	40µM*	.	-5%
COc1ccc(C2C(=O)N(C3CCCCC3)CC(=O)N2Cc2ccco2)cc1 (stereo unspecified)	4%	4%	32µM*	2%	2%
Cc1cc(OCC(=O)NCC2CCC(C(=O)O)CC2)c2c(C)c(Cc3ccccc3)c(=O)oc2c1 (stereo unspecified)	-6%	-11%	32µM*	-4%	-9%
CC(C)c1cc(=O)[nH]c(SCC(=O)NC2CCCC2)n1	.	-4%	0%	5%	-7%
CC(=O)Nc1ccc(S(=O)(=O)/N=C2/NC(=O)/C(=C\c3ccco3)S2)cc1	?	-2%	14µM*	23%	0%
COc1ccc(S(=O)(=O)CCC(=O)NCCc2ccc(C)cc2)cc1	2%	-4%	32µM*	5%	-5%
O=C(Nc1ccc(C(=O)N2CCN(c3ccccn3)CC2)cc1)c1ccc(Br)o1	.	.	45µM*	-1%	-6%
O=C(c1cccc(F)c1)N1CCC2(CCCN(Cc3cc(C(F)(F)F)cc(C(F)(F)F)c3)C2)CC1	0%	.	.	.	-4%
CCn1cc(C(=O)N2CCCC2)c(=O)c2cc(S(=O)(=O)N3CCC(C)CC3)ccc21	15%	-3%	-5%	-12%	0%
COc1ccc2c(CC#N)c[nH]c2c1	-16%	6%	50µM*	-9%	2%
COc1ccc(C2NC(Cc3ccccc3)(C(=O)O)C3C(=O)N(c4ccccc4OC)C(=O)C23)cc1 (stereo unspecified)	4%	-5%	22µM*	2%	2%
CC(=O)Nc1cccc(C(=O)/C=C/c2ccc(/C=C/C(=O)c3cccc(NC(C)=O)c3)cc2)c1	8%	0%	-4%	.	.
CC1=NOC2(C1)N(C)c1ccccc1C2(C)C (stereo unspecified)	19%	-2%	-9%	7%	-4%
C=CCNC(=S)N/N=C/c1ccc(-c2ccc(OC)cc2)o1	-3%	-7%	.	-11%	5%
CN1C=C/C(=C\c2cc[n+](C)c3ccccc23)c2ccccc21	?	-2%	-1%	3.2µM*	-19%
SMILES	Giardia FBPA inh	LmPK inhibitor	Sm TGR inh	RE007 growth inh	TbPYK inhibitor
O=c1c2ccccc2nc(COc2ccccc2)n1/N=C/c1ccc(O)c(O)c1	-30%	-1%	-6%	2%	-2%
COc1ccccc1NC(=O)C1=C(C)Nc2ncnn2C1c1ccccn1 (stereo unspecified)	.	.	5%	.	0%
CCc1c(C2(O)CCCCC2)[nH]c2ccc(C(=O)OC)cc12	.	.	.	-3%	0%
CCCCCC(=O)Nc1cccc(S(=O)(=O)NC2=NCCC2)c1	.	.	-15%	-3%	-1%
O=C(OC(C(=O)NCc1cccs1)c1ccc(F)cc1)c1ccco1 (stereo unspecified)	2%	9%	3%	24%	3%
CC(=O)Nc1ccc(NC(=S)NC(=O)/C=C/c2ccco2)cc1	-16%	16%	18µM*	-19%	-20%
CC(=O)Nc1ccc(N=Cc2ccc[nH]2)cc1	-16%	-6%	-3%	-4%	1%
O=C(CCCCN1CCCCC1)c1ccc2c(c1)Cc1ccccc1-2	0%	4%	2%	6%	-5%
